PubChem BioAssay (NCATS)
Inconclusive results are not listed. Entries that show only a call come without a potency. Values without a mark were called inactive. Calls of active or inactive are those of the source. Calls come from the whole dose curve; as a rule, active = well fitted curve in the direction sought with a large enough effect; inconclusive = small, poorly fitted or top-dose-only effect, or another doubt; inactive = no such curve, though single readings can be large; an effect the other way counts as inactive or inconclusive.

Key:
[1] = qHTS of pediatric cancer cell lines to identify multiple opportunities for drug repurposing: Primary screen for TC32 cells (AID 1347089); note: nearly all actives have a fitted effect of over 60% in size; note: potency is the fitted concentration of half-maximal effect
In short: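 Measured quantity: luminescence from CellTiter-Glo, reflecting metabolically active TC32 cells following 48 h of compound. Curves came straight from multi-point titrations, with 8 or 11 points in primary and 11 in confirmatory screening.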

[2] = qHTS of pediatric cancer cell lines to identify multiple opportunities for drug repurposing: Primary screen for DAOY cells (AID 1347090); note: nearly all actives have a fitted effect of over 55% in size; note: potency is the fitted concentration of half-maximal effect
In short: (§1)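 Eight- or eleven-point concentration series, 48 h treatment at 37 degrees C in growth media; readout CellTiter-Glo luminescence. Potency and efficacy were taken from the concentration-response curves.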

[3] = qHTS of pediatric cancer cell lines to identify multiple opportunities for drug repurposing: Primary screen for SJ-GBM2 cells (AID 1347091); note: potency is the fitted concentration of half-maximal effect
In short: as §1

[4] = qHTS of pediatric cancer cell lines to identify multiple opportunities for drug repurposing: Primary screen for A673 cells (AID 1347092); note: nearly all actives have a fitted effect of over 45% in size; note: potency is the fitted concentration of half-maximal effect
In short: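 Cells are plated, rested 5 h, dosed by pintool, incubated 48 h, then lysed with CellTiter-Glo and read by luminescence. DMSO is the neutral control; bortezomib at 2.3 uM final is the positive control.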

[5] = qHTS of pediatric cancer cell lines to identify multiple opportunities for drug repurposing: Primary screen for SK-N-MC cells (AID 1347093); note: potency is the fitted concentration of half-maximal effect
In short: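 Metabolically active cells were quantified by ATP-dependent luminescence (CellTiter-Glo, 15 min at room temperature) following 48 h treatment. Cells had been plated at 500-1,000 per well and settled for 5 h beforehand.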

[6] = qHTS of pediatric cancer cell lines to identify multiple opportunities for drug repurposing: Primary screen for BT-37 cells (AID 1347094); note: potency is the fitted concentration of half-maximal effect
In short: (§2)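 Quantitative HTS format: each compound titrated (MIPE 11 points from 0.78 nM, NPC 8 points from 0.59 nM) onto cells plated 5 hours earlier. After 48 h at 37 degrees C, CellTiter-Glo luminescence was recorded.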

[7] = qHTS of pediatric cancer cell lines to identify multiple opportunities for drug repurposing: Primary screen for NB-EBc1 cells (AID 1347095); note: potency is the fitted concentration of half-maximal effect
In short: as §2

[8] = qHTS of pediatric cancer cell lines to identify multiple opportunities for drug repurposing: Primary screen for U-2 OS cells (AID 1347096); note: nearly all actives have a fitted effect of over 50% in size
In short: (§3)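 Cells (500-1,000/well) in growth media were settled 5 h at 37 degrees C, then given compounds for 48 h. Viability was read as CellTiter-Glo luminescence. Primary runs used MIPE at 11 points (0.78 nM-46 µM) and NPC at 8 points (0.59 nM-46 µM); follow-ups used 11 points.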

[9] = qHTS of pediatric cancer cell lines to identify multiple opportunities for drug repurposing: Primary screen for Saos-2 cells (AID 1347097); note: nearly all actives have a fitted effect of over 40% in size; note: potency is the fitted concentration of half-maximal effect
In short: as §2

[10] = qHTS of pediatric cancer cell lines to identify multiple opportunities for drug repurposing: Primary screen for SK-N-SH cells (AID 1347098);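 note: DMSO served as neutral control and bortezomib at 2.3 µM as positive control; nearly all actives have a fitted effect of over 65% in size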
In short: (§4)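 Cells (500-1,000/well) rested 5 h, then received compounds for 48 h; metabolically active cells were measured by CellTiter-Glo luminescence. Final concentrations spanned up to 46 µM (MIPE, 11-point) or 0.59 nM-46 µM (NPC, 8-point) in primary screens, 11-point in follow-ups.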

[11] = qHTS of pediatric cancer cell lines to identify multiple opportunities for drug repurposing: Primary screen for NB1643 cells (AID 1347099); note: nearly all actives have a fitted effect of over 50% in size; note: potency is the fitted concentration of half-maximal effect
In short: as §2

[12] = qHTS of pediatric cancer cell lines to identify multiple opportunities for drug repurposing: Primary screen for LAN-5 cells (AID 1347100); note: potency is the fitted concentration of half-maximal effect
In short: as §3

[13] = qHTS of pediatric cancer cell lines to identify multiple opportunities for drug repurposing: Primary screen for Rh18 cells (AID 1347102); note: nearly all actives have a fitted effect of over 65% in size
In short: as §3

[14] = qHTS of pediatric cancer cell lines to identify multiple opportunities for drug repurposing: Primary screen for RD cells (AID 1347104); note: nearly all actives have a fitted effect of over 55% in size
In short: as §2

[15] = qHTS of pediatric cancer cell lines to identify multiple opportunities for drug repurposing: Primary screen for MG 63 (6-TG R) cells (AID 1347105); note: nearly all actives have a fitted effect of over 50% in size
In short: as §2

[16] = qHTS of pediatric cancer cell lines to identify multiple opportunities for drug repurposing: Primary screen for control Hh wild type fibroblast cells (AID 1347106);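 note: series mostly up to about 46 µM; a drop in luminescence marks cytotoxicity and a rise apparent proliferation; nearly all actives have a fitted effect of over 55% in size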
In short: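 Viability after 48 h compound treatment at 37C, 500-1,000 cells/well, read as ATP luminescence with CellTiter-Glo. Primary screens used 11-point (MIPE, 0.78 nM-46 µM) or 8-point (NPC, 0.59 nM-46 µM) final concentrations; follow-up screens used 11-point dilutions.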

[17] = qHTS of pediatric cancer cell lines to identify multiple opportunities for drug repurposing: Primary screen for BT-12 cells (AID 1347101); note: nearly all actives have a fitted effect of over 25% in size; note: potency is the fitted concentration of half-maximal effect
In short: as §4

[18] = qHTS of pediatric cancer cell lines to identify multiple opportunities for drug repurposing: Primary screen for OHS-50 cells (AID 1347103); note: nearly all actives have a fitted effect of over 40% in size; note: potency is the fitted concentration of half-maximal effect
In short: as §4

Row | Structure (SMILES) | Potency [1] | Potency [2] | Potency [3] | Potency [4] | Potency [5] | Potency [6] | Potency [7] | Potency [8] | Potency [9] | Potency [10] | Potency [11] | Potency [12] | Potency [13] | Potency [14] | Potency [15] | Potency [16] | Potency [17] | Potency [18]
1 | CC(=O)OCC(=O)[C@@]1(O)CC[C@H]2[C@@H]3CCC4=CC(=O)C=C[C@]4(C)[C@H]3[C@@H](O)C[C@@]21C | inactive | inactive | inactive | inactive | inactive | inactive | inactive | inactive | inactive | inactive | inactive | inactive | inactive | inactive | inactive | inactive |  | 
2 | Cc1ccnc(NS(=O)(=O)c2ccc(N)cc2)n1 | inactive | inactive | inactive | inactive | inactive | inactive | inactive | inactive | inactive | inactive | inactive | inactive | inactive | inactive | inactive | inactive | inactive | inactive
3 | CCCCS(=O)(=O)N[C@@H](Cc1ccc(OCCCCC2CCNCC2)cc1)C(=O)O | inactive | inactive | inactive | inactive | inactive | inactive | inactive |  | inactive |  | inactive | inactive | inactive | inactive | inactive | inactive |  | inactive
4 | O=C1OC2(c3ccc(O)cc3Oc3cc(O)ccc32)c2ccccc21 | inactive | inactive | inactive | inactive | inactive | inactive | inactive |  | inactive | inactive | inactive | inactive | inactive | inactive | inactive | inactive | inactive | inactive
5 | C[C@]12C=CC(=O)C=C1CC[C@@H]1[C@@H]2[C@@H](O)C[C@@]2(C)[C@H]1CC[C@]2(O)C(=O)CO | inactive | inactive | inactive | inactive | inactive | inactive | inactive |  |  | inactive | inactive | inactive | inactive | inactive | inactive | inactive | inactive | inactive
6 | CC1(C)O[C@@H]2C[C@H]3[C@@H]4C[C@H](F)C5=CC(=O)CC[C@]5(C)[C@H]4[C@@H](O)C[C@]3(C)[C@]2(C(=O)CO)O1 | inactive | inactive | inactive | inactive | inactive | inactive | inactive |  | inactive | inactive | inactive | inactive | inactive | inactive | inactive | inactive | inactive | inactive
7 | Cc1ccc(C(=O)C(C)CN2CCCCC2)cc1 (stereo not drawn) | inactive | inactive | inactive | inactive | inactive | inactive | inactive |  | inactive | inactive | inactive | inactive | inactive | inactive | inactive | inactive | inactive | inactive
8 | CN1CCN(C(c2ccccc2)c2ccccc2)CC1 | inactive | inactive | inactive | inactive | inactive | inactive | inactive | inactive | inactive |  | inactive | inactive | inactive | inactive | inactive | inactive | inactive | 
9 | CC1(C)O[C@@H]2C[C@H]3[C@@H]4CCC5=CC(=O)CC[C@]5(C)[C@@]4(F)[C@@H](O)C[C@]3(C)[C@]2(C(=O)CCl)O1 | inactive | inactive | inactive | inactive | inactive | inactive | inactive |  | inactive | inactive | inactive | inactive | inactive | inactive | inactive | inactive |  | 
10 | CCOc1ccc(NC(=O)CC(C)O)cc1 (stereo not drawn) | inactive | inactive | inactive | inactive | inactive | inactive | inactive | inactive |  | inactive | inactive | inactive | inactive | inactive | inactive | inactive | inactive | inactive
11 | CC(=O)OCC(=O)NCCCOc1cccc(CN2CCCCC2)c1 | inactive | inactive | inactive | inactive | inactive | inactive |  | inactive | inactive | inactive | inactive | inactive | inactive | inactive | inactive | inactive | inactive | inactive
12 | c1ccc(OCc2ccc(CCCN3CCOCC3)cc2)cc1 | inactive | inactive | inactive | inactive | inactive | inactive | inactive | inactive | inactive | inactive | inactive |  | inactive | inactive | inactive | inactive |  | 
13 | NC(=O)c1cc[n+](CC2=C(C(=O)[O-])N3C(=O)[C@@H](NC(=O)Cc4cccs4)[C@H]3SC2)cc1 | inactive | inactive | inactive | inactive | inactive | inactive |  | inactive | inactive | inactive | inactive | inactive | inactive | inactive | inactive | inactive | inactive | inactive
14 | CCOC(=O)OC(C)OC1=C(C(=O)Nc2ccccn2)N(C)S(=O)(=O)c2ccccc21 (stereo not drawn) | inactive | inactive | inactive | inactive | inactive | inactive |  | inactive | inactive | inactive | inactive | inactive | inactive | inactive | inactive | inactive | inactive | inactive
15 | CC(C)(C(=O)c1cccnc1)c1cccnc1 | inactive | inactive | inactive | inactive | inactive | inactive | inactive | inactive |  | inactive | inactive | inactive | inactive | inactive | inactive | inactive | inactive | inactive
16 | CCCCN1CCCC1C(=O)Nc1c(C)cc(C)cc1C (stereo not drawn) | inactive | inactive | inactive | inactive | inactive | inactive | inactive |  |  | inactive | inactive | inactive | inactive | inactive | inactive | inactive | inactive | 
17 | Cc1cc2c(cc1CC(=O)c1sccc1S(=O)(=O)Nc1onc(C)c1Cl)OCO2 | inactive | inactive | inactive | inactive | inactive | inactive | inactive |  | inactive | inactive | inactive | inactive | inactive | inactive | inactive | inactive | inactive | inactive
18 | CCCC(=O)Nc1ccc(OCC(O)CNC(C)C)c(C(C)=O)c1 (stereo not drawn) | inactive | inactive | inactive | inactive | inactive | inactive | inactive | inactive |  | inactive | inactive | inactive | inactive | inactive | inactive | inactive |  | inactive
19 | CC(=O)OCC(=O)[C@@]1(OC(C)=O)[C@@H](C)C[C@H]2[C@@H]3C[C@H](F)C4=CC(=O)C=C[C@]4(C)[C@@]3(F)[C@@H](O)C[C@@]21C | inactive | inactive | inactive | inactive | inactive | inactive | inactive | inactive | inactive | inactive |  | inactive | inactive | inactive | inactive | inactive |  | inactive
20 | Cc1ncc(CSSCc2cnc(C)c(O)c2CO)c(CO)c1O | inactive | inactive | inactive | inactive | inactive | inactive |  | inactive | inactive | inactive | inactive | inactive | inactive | inactive | inactive | inactive | inactive | inactive
21 | Cc1ccc(Nc2c(F)cccc2Cl)c(CC(=O)O)c1 | inactive | inactive | inactive | inactive | inactive | inactive | inactive |  | inactive | inactive | inactive | inactive | inactive | inactive | inactive | inactive | inactive | inactive
22 | COc1cc2c(cc1OC)[C@@H]1CC(=O)[C@@H](CC(C)C)CN1CC2 | inactive | inactive | inactive | inactive | inactive | inactive | inactive |  | inactive | inactive | inactive | inactive | inactive | inactive | inactive | inactive | inactive | 
23 | CCN1CCCC1=O | inactive | inactive | inactive | inactive | inactive | inactive | inactive |  | inactive | inactive | inactive | inactive | inactive | inactive | inactive | inactive | inactive | inactive
24 | OC[C@H]1O[C@@H](n2cnc3c(=S)nc[nH]c32)[C@H](O)[C@@H]1O | 1670 nM (active) | 422 nM (active) | 3760 nM (active) | 266 nM (active) | 18800 nM (active) | 389 nM (active) | 1330 nM (active) |  | 15000 nM (active) |  | 750 nM (active) | 2110 nM (active) | inactive | inactive | inactive | inactive | 9780 nM (active) | 550 nM (active)
25 | Nc1ccn([C@@H]2O[C@H](CO)[C@@H](O)C2(F)F)c(=O)n1 | 11.8 nM (active) | 2660 nM (active) | 473 nM (active) | 4.2 nM (active) | 106 nM (active) | 4.9 nM (active) | 1190 nM (active) | inactive |  |  | 42.2 nM (active) | 75 nM (active) | inactive | inactive |  | inactive |  | 11000 nM (active)
